Screens as filed in PubChem BioAssay.
Methyltransferases: Primary Screen for Target Class Profiling of Small Molecule Inhibitors of Methyltransferases; 25,000 compounds, 3.9% hits; AID 1745853, 2022; purified enzyme, MTase-Glo SAH luminescence; active compounds read low; calls only at 40 µM; call rule not given here
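Each enzyme was assayed with SAM and its substrate. SAH formation detected by MTase-Glo luminescence; single-point 40 uM screen[…].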
MTase-Glo ctr: inhibits MTase-Glo coupling enzymes without methyltransferase | shares compounds with Methyltransferases | MTase-Glo coupled enzymes, SAH conversion luminescence, no MTase | Potency, µM (doses to about 57.3 µM), without a hit: at the highest dose activity change, negative = inhibition, usual class: inhibitors | 180 compounds, 6% hits | AID 1745851; active means well fitted inhibition curve with a large enough effect; further: potency means the concentration at half of the fitted maximal effect
* marks the source's active call; other numbers are inactive results; i = inactive; + = active, no number; [ ] = dose if it differs, or a comment. The entries come from a sample that favours hits as a whole. On the % scale 0 is the no-effect control and ±100 the full control effect.

SMILES | Methyltransferases | others
CN(C)c1ccc(C2c3cccn3-c3ccccc3CN2C(=O)Nc2cccc3c2CCCC3)cc1 (centres undefined) | i
C[C@]12CC[C@@H](O)C[C@H]1CC[C@@H]1[C@@H]2CC[C@]2(C)C(=O)CC[C@@H]12 | i
CC[C@H]1CN2CC[C@H]1C[C@@H]2CNCc1ccc(-c2ccccc2)cc1 | + | MTase-Glo ctr=2%[85.7 µM]
COc1ccc(NC(=O)N2Cc3ccccc3-n3cccc3C2C)c(OC)c1 (centres undefined) | i
Cc1ccc(C)c(NC(=O)N2Cc3ccccc3-n3cccc3C2c2ccccc2C)c1 (centres undefined) | i
CC(=O)N1CCC2(C1)N=C(c1cccnc1)C(=O)N2 (centres undefined) | i
CCOc1ccc(NC(=O)N2Cc3ccccc3-n3cccc3C2c2cc(F)cc(F)c2)cc1 (centres undefined) | i
COC(=O)C1(C)CCC(=O)C2(C)c3c(O)cc(C(C)C)cc3C(O)C(OC(C)=O)C12 (centres undefined) | i
C=C[C@H]1CN2CC[C@H]1C[C@@H]2CNC(=O)Nc1ccc(Br)cc1 | + | MTase-Glo ctr=-30%[85.7 µM]
CC(C)(O)[C@@H]1C2OC(=O)[C@@H]1[C@]1(O)C[C@H]3O[C@]34C(=O)O[C@H]2[C@]14C (tested in a mixture with another compound) | i
CCCN1CCO[C@H]2c3cc(O)ccc3OC[C@@H]21 | i
CCOC(=O)Cc1ccc(NC(=O)N2Cc3ccccc3-n3cccc3C2c2cccs2)cc1 (centres undefined) | i
